In PubChem BioAssay one finds inhibition data, which are given here for 14 molecules.

The target in assay [1] is Nuclear receptor coactivator 3 (Homo sapiens) (UniProt Q9Y6Q9). The assay is described as follows: NCOA3 GAL4-fusion reporter inhibition – cell-based, luminescence, quadruplicate, confirmation (AID 588792;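 active = mean inhibition over 43.08%, the solvent-only control mean plus 3 SD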;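 also: 0% = DMSO treated cells and 100% = gossypol at 36 µM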). The settings on record: HEK293 GAL4-SRC3 luciferase reporter, at 3.6 µM, stronger effect = higher value.
For assay [2], the system named is transactivating tegument protein VP16 (Human herpesvirus 1), Gal4-VP16 luciferase reporter. The assay is described as follows: repression of VP16-driven luciferase reporter – cell-based, luminescence, high throughput, counter-screen for SRC3 inhibitor project (AID 588794). The settings on record: mammalian cells, at 3.6 µM, stronger effect = higher value.
In assay [3] the target is Nuclear receptor coactivator 1 (Homo sapiens) (UniProt Q15788). The assay is described as follows: NCOA1 GAL4-fusion reporter inhibition – cell-based, luminescence, quadruplicate, confirmation (AID 588820;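 active = mean inhibition above 46.68%, the untreated control wells mean plus 3 SD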;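 also: 0% = DMSO wells and 100% = gossypol 36 µM treated wells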). The settings on record: HEK293 GAL4-SRC1 luciferase reporter, at 3.6 µM, stronger effect = higher value.
Assay [4] in a line: repression of VP16-driven luciferase reporter – cell-based, luminescence, high throughput, counter-screen for SRC1 inhibitor project (AID 588824; in the data active = inhibition above about 25%). The settings on record: cell-based VP16 transactivation luciferase luminescence; at 3.6 µM; stronger effect = higher value.
A short description of assay [5]: StAR promoter reporter inhibitors, counter-screen for LRH-1 inverse agonist project, cell-based, luminescence, high throughput (AID 651611; in the data active = inhibition above about 28%). To be noted: StAR promoter luciferase reporter counterscreen, at 3.6 µM, stronger effect = higher value.
The target in assay [6] is Nuclear receptor subfamily 5 group A member 2 (Homo sapiens) (UniProt O00482). As to the kind of experiment: NR5A2 activity suppression in reporter cells – cell-based, luminescence, confirmation (AID 651613; in the data active = inhibition above about 42%;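 also: HEK293T cells co-transfected with LRH-1 and StAR promoter luciferase reporter; 0% = vehicle wells and 100% = parental cells lacking receptor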). The settings on record: cell-based LRH-1 luciferase reporter, inverse agonism; at 3.6 µM; stronger effect = higher value.
Assay [7] concerns the target Steroidogenic factor 1 (Homo sapiens) (UniProt Q13285). As to the kind of experiment: inverse agonism at SF1 nuclear receptor – cell-based, luminescence, high throughput, counter-screen for LRH-1 inverse agonist project (AID 651614; in the data active = inhibition above about 44%;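 also: cells cotransfected with StAR promoter reporter and SF1 expression vector; 0% = vehicle on cells with receptor and 100% = vehicle on cells lacking receptor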). The settings on record: cell-based SF1 luciferase reporter, at 3.6 µM, stronger effect = higher value.
Assay [8] can be described thus: compounds suppressing VP16-driven luciferase signal – cell-based, luminescence, high throughput, counter-screen for LRH-1 inverse agonist project (AID 651615; in the data active = inhibition above about 33%). To be noted: Gal4-VP16 luciferase reporter cells, at 3.6 µM, stronger effect = higher value.
For assay [9], the system named is transactivating tegument protein VP16 (Human herpesvirus 1). The assay is described as follows: compounds suppressing VP16-driven luciferase signal – cell-based, luminescence, single concentration, counter-screen for SRC2 inhibitor project (AID 652007; in the data active = inhibition above about 36%). The settings on record: cell-based VP16 transactivation luciferase reporter, at 8.9 µM, stronger effect = higher value.
Assay [10] deals with Nuclear receptor coactivator 2 (Homo sapiens) (UniProt Q15596). As to the kind of experiment: inhibition of GAL4-SRC2 driven luciferase expression – cell-based, luminescence, HEK293, triplicate, confirmation (AID 652008;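 active = mean inhibition above 46.5%, the solvent-only control mean plus 3 SD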;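 also: 0% = DMSO-treated cells and 100% = Gossypol at 36 µM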). The settings on record: HEK293 GAL4-SRC2 luciferase reporter, at 8.9 µM, stronger effect = higher value.
The nature of assay [11]: VP16-driven transactivation reporter suppression – cell-based, luminescence, HEK293, counter-screen for COUP-TFII antagonist project (AID 687007; in the data active = inhibition above about 13%). The settings on record: HEK293 Gal4-VP16 luciferase reporter, at 8.5 µM, stronger effect = higher value.
The target of assay [12] is COUP transcription factor 2 (Homo sapiens) (UniProt P24468). The assay is described as follows: retest of COUP-TFII reporter suppressors – cell-based, luciferase reporter, HEK293, triplicate, confirmation (AID 687008;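 active = mean inhibition over three repeats above a set limit taken from the earlier primary screen, cut at about 38% in these data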;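 also: 100% = cells given the luciferase reporter alone without the COUP-TF2 vector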). The settings on record: HEK293 NGFI-A luciferase reporter, luminescence; at 8.5 µM; stronger effect = higher value.

Unmarked numbers belong to inactive results. The list shows a part of the results. The source made the active and inactive calls. Rule as the data show it, unless noted: active = inhibition above about 30%; inactive = the rest.

Sequence of Steroidogenic factor 1 (Homo sapiens) (Q13285 whole entry, looked up, the tested form may be a part): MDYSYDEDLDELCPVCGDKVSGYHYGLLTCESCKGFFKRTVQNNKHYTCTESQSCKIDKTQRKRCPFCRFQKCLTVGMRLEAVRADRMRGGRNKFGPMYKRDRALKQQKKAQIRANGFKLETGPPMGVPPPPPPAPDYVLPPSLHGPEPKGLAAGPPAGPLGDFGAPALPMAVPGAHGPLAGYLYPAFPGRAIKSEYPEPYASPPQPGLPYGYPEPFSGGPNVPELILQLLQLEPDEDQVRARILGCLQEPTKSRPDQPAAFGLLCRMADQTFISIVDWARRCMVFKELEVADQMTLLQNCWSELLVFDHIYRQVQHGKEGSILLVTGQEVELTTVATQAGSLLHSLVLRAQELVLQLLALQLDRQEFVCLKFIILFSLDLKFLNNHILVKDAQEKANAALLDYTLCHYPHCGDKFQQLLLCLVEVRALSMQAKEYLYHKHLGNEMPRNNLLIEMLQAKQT
Sequence of Nuclear receptor coactivator 1 (Homo sapiens) (Q15788 whole entry, looked up, the tested form may be a part): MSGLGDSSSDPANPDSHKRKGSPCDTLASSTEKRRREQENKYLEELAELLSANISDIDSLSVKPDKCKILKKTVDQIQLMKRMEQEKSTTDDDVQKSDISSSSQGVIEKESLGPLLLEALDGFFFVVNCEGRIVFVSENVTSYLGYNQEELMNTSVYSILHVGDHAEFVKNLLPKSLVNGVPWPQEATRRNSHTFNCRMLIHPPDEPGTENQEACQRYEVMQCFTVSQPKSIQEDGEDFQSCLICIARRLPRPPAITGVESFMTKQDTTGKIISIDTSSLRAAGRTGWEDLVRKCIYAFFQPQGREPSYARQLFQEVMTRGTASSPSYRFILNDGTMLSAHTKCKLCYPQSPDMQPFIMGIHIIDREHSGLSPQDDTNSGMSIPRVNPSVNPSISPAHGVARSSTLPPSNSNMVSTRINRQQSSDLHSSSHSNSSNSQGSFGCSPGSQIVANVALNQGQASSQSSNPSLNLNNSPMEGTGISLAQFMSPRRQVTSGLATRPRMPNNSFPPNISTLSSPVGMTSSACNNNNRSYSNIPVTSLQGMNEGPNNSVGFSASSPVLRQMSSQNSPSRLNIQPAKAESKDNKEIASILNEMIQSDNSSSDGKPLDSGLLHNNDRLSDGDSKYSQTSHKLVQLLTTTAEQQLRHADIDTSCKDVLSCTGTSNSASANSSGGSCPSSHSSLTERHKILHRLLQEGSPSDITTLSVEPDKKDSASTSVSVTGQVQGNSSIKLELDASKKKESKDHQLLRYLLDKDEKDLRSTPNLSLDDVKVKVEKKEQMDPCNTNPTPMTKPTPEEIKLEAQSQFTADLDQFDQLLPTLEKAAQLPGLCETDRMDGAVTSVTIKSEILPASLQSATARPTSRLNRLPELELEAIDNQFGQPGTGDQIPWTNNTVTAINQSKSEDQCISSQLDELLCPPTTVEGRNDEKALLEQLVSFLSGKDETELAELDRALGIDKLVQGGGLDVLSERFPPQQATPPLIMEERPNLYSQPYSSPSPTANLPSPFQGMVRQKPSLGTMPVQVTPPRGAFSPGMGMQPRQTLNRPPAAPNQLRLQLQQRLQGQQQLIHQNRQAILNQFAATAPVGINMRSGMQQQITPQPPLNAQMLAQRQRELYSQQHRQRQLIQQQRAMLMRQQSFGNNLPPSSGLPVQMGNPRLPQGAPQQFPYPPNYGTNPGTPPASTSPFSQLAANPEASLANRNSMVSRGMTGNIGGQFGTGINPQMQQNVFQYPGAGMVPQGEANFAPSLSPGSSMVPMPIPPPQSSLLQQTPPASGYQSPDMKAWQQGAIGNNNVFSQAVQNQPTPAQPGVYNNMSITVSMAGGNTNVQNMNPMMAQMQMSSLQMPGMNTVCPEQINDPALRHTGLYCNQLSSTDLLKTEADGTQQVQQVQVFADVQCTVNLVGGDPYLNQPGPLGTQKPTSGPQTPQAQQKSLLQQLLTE
Sequence of COUP transcription factor 2 (Homo sapiens) (P24468 whole entry, looked up): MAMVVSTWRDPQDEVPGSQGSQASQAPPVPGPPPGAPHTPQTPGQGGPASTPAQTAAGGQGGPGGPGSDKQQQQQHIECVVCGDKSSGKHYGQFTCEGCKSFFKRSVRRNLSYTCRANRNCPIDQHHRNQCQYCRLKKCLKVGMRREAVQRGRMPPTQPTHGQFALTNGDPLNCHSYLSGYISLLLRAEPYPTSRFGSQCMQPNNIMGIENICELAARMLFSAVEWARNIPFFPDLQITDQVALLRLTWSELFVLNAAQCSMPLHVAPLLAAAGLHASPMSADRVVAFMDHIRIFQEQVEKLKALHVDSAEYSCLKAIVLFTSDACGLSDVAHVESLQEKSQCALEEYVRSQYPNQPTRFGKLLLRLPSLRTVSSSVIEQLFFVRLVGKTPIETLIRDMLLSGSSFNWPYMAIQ
Sequence of Nuclear receptor subfamily 5 group A member 2 (Homo sapiens) (O00482 whole entry, looked up): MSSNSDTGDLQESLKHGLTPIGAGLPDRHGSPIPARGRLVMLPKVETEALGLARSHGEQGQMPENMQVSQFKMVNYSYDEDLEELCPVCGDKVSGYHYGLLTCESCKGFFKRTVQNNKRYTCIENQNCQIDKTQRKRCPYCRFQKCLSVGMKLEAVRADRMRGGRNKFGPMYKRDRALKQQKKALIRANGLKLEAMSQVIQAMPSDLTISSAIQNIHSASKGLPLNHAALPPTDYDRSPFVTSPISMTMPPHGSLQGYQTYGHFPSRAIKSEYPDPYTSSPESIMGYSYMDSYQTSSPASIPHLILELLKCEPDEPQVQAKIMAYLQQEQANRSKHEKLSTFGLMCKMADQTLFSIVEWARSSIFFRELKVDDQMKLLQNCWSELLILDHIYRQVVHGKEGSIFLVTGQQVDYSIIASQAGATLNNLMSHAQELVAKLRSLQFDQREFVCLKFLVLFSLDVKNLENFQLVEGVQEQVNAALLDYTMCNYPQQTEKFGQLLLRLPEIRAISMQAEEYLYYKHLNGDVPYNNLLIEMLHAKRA
Sequence of Nuclear receptor coactivator 2 (Homo sapiens) (Q15596 whole entry, looked up, the tested form may be a part): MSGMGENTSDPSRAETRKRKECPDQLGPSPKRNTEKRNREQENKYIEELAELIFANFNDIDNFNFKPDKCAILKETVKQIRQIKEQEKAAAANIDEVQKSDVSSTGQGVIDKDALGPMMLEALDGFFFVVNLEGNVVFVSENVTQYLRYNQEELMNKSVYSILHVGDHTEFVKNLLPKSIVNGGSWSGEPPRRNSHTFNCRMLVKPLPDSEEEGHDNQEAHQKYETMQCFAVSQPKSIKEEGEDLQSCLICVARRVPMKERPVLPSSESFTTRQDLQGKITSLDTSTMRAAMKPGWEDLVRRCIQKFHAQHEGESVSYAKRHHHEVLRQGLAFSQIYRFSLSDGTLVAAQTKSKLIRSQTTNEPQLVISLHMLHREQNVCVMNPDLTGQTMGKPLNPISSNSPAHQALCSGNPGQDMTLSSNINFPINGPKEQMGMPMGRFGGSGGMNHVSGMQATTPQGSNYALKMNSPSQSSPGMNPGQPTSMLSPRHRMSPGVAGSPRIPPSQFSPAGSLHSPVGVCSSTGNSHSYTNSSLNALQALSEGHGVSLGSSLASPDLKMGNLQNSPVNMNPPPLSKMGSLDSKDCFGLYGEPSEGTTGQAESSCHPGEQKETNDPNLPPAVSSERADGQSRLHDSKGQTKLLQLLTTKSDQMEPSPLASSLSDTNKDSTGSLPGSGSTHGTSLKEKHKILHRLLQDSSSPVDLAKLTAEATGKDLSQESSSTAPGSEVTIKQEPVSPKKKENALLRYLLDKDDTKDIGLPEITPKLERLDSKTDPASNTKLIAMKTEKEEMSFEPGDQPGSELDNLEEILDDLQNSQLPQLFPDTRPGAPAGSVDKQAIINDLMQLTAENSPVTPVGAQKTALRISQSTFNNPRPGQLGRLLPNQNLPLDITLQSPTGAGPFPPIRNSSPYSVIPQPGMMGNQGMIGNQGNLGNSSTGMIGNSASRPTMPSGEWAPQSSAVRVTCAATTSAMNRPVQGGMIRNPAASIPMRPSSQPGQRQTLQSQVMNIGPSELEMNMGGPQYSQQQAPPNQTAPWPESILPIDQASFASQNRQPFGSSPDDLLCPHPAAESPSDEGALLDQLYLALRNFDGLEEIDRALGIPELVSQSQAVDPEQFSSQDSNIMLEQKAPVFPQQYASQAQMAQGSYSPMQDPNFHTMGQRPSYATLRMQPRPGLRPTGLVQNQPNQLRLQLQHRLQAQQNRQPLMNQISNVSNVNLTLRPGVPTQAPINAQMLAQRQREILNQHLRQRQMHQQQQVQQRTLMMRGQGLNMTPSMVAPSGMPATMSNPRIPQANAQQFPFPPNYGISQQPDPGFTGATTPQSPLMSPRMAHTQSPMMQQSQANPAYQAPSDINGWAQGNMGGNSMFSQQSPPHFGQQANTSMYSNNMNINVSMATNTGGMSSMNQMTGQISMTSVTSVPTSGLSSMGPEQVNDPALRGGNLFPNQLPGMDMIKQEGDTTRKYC

Take `O=C(Nc1ccc(OC(=O)N2CCCCC2)cc1)N1CCOCC1`: the inhibition in [1] was 24.1%; in assay [2], 1.46%; in assay [3], 9.87%; in assay [4] it was -2.66%; in assay [5], 29.4% (active); in assay [6], 19.7%. Further, the inhibition is 37.9% in assay [7], 14.3% in assay [8], 35% in [9] and 68.5% (active) in assay [10].

For the molecule `CC(=O)OC1CC(OC2C(O)CC(OC3C(O)CC(OC4CCC5(C)C(CCC6C5CC(O)C5(C)C(C7=CC(=O)OC7)CCC65O)C4)OC3C)OC2C)OC(C)C1OC1OC(CO)C(O)C(O)C1O` (centres undefined), the inhibition in assay [1] is 97.8% (active); in assay [2], 88.9% (active); in assay [3], 73.8% (active); in [4], 86.5% (active); in assay [5] it was 95% (active); in assay [6], 109% (active). The inhibition in assay [7] is 97.9% (active); in [8], 89.4% (active); in [9], 64.3% (active); in assay [10] it was 28.8%.

In the case of `O=C(c1ccccc1)C(CN1CCCC1)c1ccccc1` (centres undefined), the inhibition in assay [1] is 19.4%; in [2], 33.5% (active); in assay [3], 10.9%; in assay [4], 39.2% (active); in [9], 27%; in assay [10], 68.3% (active).

Consider `COC1C(O)C(C)OC(OC2CCC3(C=O)C(CCC4C3CCC3(C)C(C5=CC(=O)OC5)CCC43O)C2)C1O` (centres undefined), for which the inhibition in [1] was 96.8% (active); in assay [2], 89.2% (active); in assay [3], 81.5% (active); in [4], 88.7% (active); in assay [5], 93.6% (active); in [6], 110% (active). In addition, the inhibition in assay [7] is 97.2% (active); in assay [8], 93% (active); in assay [11], 51% (active); in [12] it was 76.3% (active).

In the case of `CCOc1ccc(-c2cc(C)[n+](CCN(CC)CC)c(-c3ccc(OCC)cc3)c2)cc1`, the inhibition in assay [1] is 68.1% (active); in [2], 80.8% (active); in assay [3] it was 67.7% (active); in assay [4], 81.7% (active); in [5], 73.6% (active); in assay [6] it was 105% (active). The inhibition in assay [7] was 93.8% (active); in [8], 90% (active); in assay [11], 19.5% (active); in assay [12], 62% (active).

Take `C[C@]12CC[C@H](O)C[C@H]1CC[C@@H]1C2CC[C@]2(C)[C@@H](C3=CC(=O)OC3)[C@@H](O)C[C@]12O` (some centres undefined): the inhibition is 75.3% (active) in assay [1]; 21.1% in [2]; -39% in assay [3]; 12.7% in assay [4]; 87.1% (active) in assay [5]; 90.4% (active) in [6]. In addition, the inhibition is 69.9% (active) in [7], 40.9% (active) in assay [8], -16.6% in [11] and 30.9% in assay [12].

As for `CCC1CN2CCc3cc(OC)c(OC)cc3C2CC1CC1NCCc2c1[nH]c1ccc(O)cc21` (centres undefined), the inhibition in [1] was 98% (active); in [2], 96.7% (active); in assay [3], 95.4% (active); in assay [4] it was 95.9% (active); in [5], 95.7% (active); in [6], 110% (active). Moreover, the inhibition in assay [7] is 98.3% (active); in assay [8] it was 98.7% (active); in assay [9] it was 78.1% (active); in [10], 73.4% (active).

For the molecule `C=C1C(=O)OC2CC(C)C3C=CC(=O)C3(C)C(O)C12` (centres undefined), the inhibition in assay [1] is 38%; in [2], 90.7% (active); in assay [4] it was 90.6% (active); in assay [5] it was 62.5% (active); in assay [6] it was 88.6% (active); in assay [7], 90.1% (active). Further, in assay [8], the inhibition was 91.2% (active).

Take `O=C1NC2C(=CC(O)C(O)C2O)c2cc3c(c(O)c21)OCO3` (centres undefined): the inhibition in assay [1] was 97.4% (active); in assay [2] it was 96.1% (active); in [3], 94.7% (active); in [4], 94.7% (active); in assay [5] it was 95.7% (active); in assay [6], 109% (active). For the same molecule, the inhibition was 98% (active) in assay [7], 96% (active) in [8], 79.3% (active) in assay [9] and 75.6% (active) in assay [10].

Turning to `CC1CCOC(=O)C=CC=CC(=O)OC2CC3OC4C5OC5(C)C(O)CC4(COC(=O)C1O)C2(C)C31CO1` (centres undefined), the inhibition is 98.8% (active) in assay [1]; 97.3% (active) in [2]; 97.2% (active) in [3]; 97.1% (active) in assay [4]; 80.4% (active) in [9]; 75.2% (active) in assay [10].

For `C=C1C(=O)O[C@@H]2C[C@@H](C)[C@@H]3C=CC(=O)[C@@]3(C)[C@@H](OC(=O)CC(=O)O[C@H]3[C@@H]4C(=C)C(=O)O[C@@H]4C[C@@H](C)[C@@H]4C=CC(=O)[C@]43C)[C@H]12`, the inhibition in assay [1] was 97.5% (active); in assay [2], 96% (active); in assay [3], 91.3% (active); in assay [4], 95.7% (active); in assay [5], 94.5% (active); in [6], 106% (active). The inhibition was 97.1% (active) in [7], 94.5% (active) in [8], 96% (active) in assay [9] and 99% (active) in assay [10].

In the case of `CC1OC(OC2CC(O)C3(CO)C4C(O)CC5(C)C(C6=CC(=O)OC6)CCC5(O)C4CCC3(O)C2)C(O)C(O)C1O` (centres undefined), the inhibition in [1] is 97.2% (active); in [2], 89.1% (active); in assay [3], 80.3% (active); in [4], 87.2% (active); in [6] it was 109% (active); in [7], 96% (active). Also, the results for the inhibition in assay [8], in [9] and in [10] were 93.5% (active), 70.9% (active) and 54% (active), respectively.

In the case of `CC(=O)OC[C@]12CCC(C)=C[C@H]1O[C@@H]1[C@H](O)[C@@H](OC(C)=O)[C@@]2(C)[C@]12CO2`, the inhibition in assay [1] was 98.8% (active); in assay [2], 97.9% (active); in assay [3], 98% (active); in [4], 97.8% (active); in assay [5], 96% (active); in assay [6], 109% (active). Moreover, the inhibition was 98% (active) in [7], 97.1% (active) in assay [8], 78.3% (active) in [9] and 73% (active) in [10].

In the case of `C=Cc1cc(OC)c2c(c1)c(=O)oc1c2cc(OC)c2c(O)ccc(C3OC(C)C(O)C(C)(O)C3O)c21` (centres undefined), the inhibition in assay [1] was 46.1% (active); in assay [2], 88.3% (active); in assay [3], -23.3%; in assay [4] it was 88% (active); in assay [9], 42.7% (active); in [10], -166%.
